# In PubChem BioAssay AID1347423 (Functional Genomics Laboratory (NCATS/FGL), 2020):
# In all, about 52,000 sequences went through this assay and about 210 (0.4%) were called active. The entries come from a sample that favours actives as a whole. Values without a mark were called inactive.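 Rule for the calls: active = gene whose silencing raises cell survival under the drug, median off-target-corrected z-score across its silencing RNAs 2 or more; inactive = the rest.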
# Experiment: Resistance to Poly (ADP-Ribose) Polymerase inhibitor: Gene Identification via Genome-wide siRNA Screen
# Settings: mouse BRCA2 R2336H ES cells, olaparib, CellTiter-Glo viability; active compounds read high
# Outline: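 Genome-wide siRNA screen (3 siRNAs/gene, 20 nM) in mouse ES cells carrying hypomorphic BRCA2 R2336H; olaparib 500 nM added 48 h post-transfection, CellTiter-Glo viability 72 h later. Normalized to plate-median negative control; MAD z-scores, gene median, seed-adjusted.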
row,Sequence,z-score
1,CCCUUGUGAUGUGGUGAAGTT against Slc25a22,-1.58
2,GCCCUUUGGAUAACAGUGATT against Sufu,-0.968
3,GGUAUUCUCUAAGAAGGAGTT against Ccbl1,-0.635
4,CGUAAAACUCUUAGGCAUGTT against Npm1,2.54 (active)
5,CGAAAAUCAAGGGAGCUCATT against Rnf19,-0.128
6,GCGAUUCAAACUUAUUCGATT against Pcdhb15,0.749
7,GGAAUACUUAUAGCUGACUTT against Rdhe2,0.32
8,CCUCUAGUAAAGAAAUAGATT against 2610019N13Rik,-2.5
9,GCUACAAUAUGACAAGUGUTT against Adamts5,2.82 (active)
10,CCUUUUUCUGGAUUGGAAUTT against Klrd1,1.78 (active)
11,GGCACAGAAAUUAUGUUCUTT against 1810012H11Rik,-0.685
12,GCCAGAAACUAAUGAGAUCTT against 1110001E17Rik,1.17 (active)
13,UCUGGAGUCUUAUCAAGGATT against 2210020M01Rik,-0.752
14,GGAUGUCACAACAGUUAUGTT against Otog,1.4
15,GCAUCGUUACAGGACUUUATT against Enpp1,-0.601
16,GGAGAUGAAGAGGUUGGUUTT against Olig3,-0.366
17,GGUUUCUCUCUACGCUAUGTT against Nrp2,1.81
18,CGAGUUCGGUAUGAGUGGATT against Clptm1,-1.24
19,GCCUUUUAGCUGUUCAGGATT against AI451557,-1.18
20,GGUGAUAACUCCCUAGUAGTT against Rai12,-1.43
21,GCUGUCCACUGCUUAAAUCTT against Isyna1,0.392
22,CCCUUCCAACAAUUAUACUTT against Tmem27,1.04
23,GGCAUUUUUCUUCUCCAAATT against Clns1a,-0.934
24,GUAUGAUGCACUCCAGUUGTT against Hdac8,-1.38
25,GGUUUUUGAGCCAUAUCCATT against 4632404H22Rik,0.625
26,GGUUUCCAUGGUAACGUGGTT against Tns,1.17
27,GGAAUUUUUGGACAAAGUATT against Grid2,-3.07 (active)
28,CACUCAGCUCAAUGACCUGTT against Ifna14,-0.514
29,GCAUCCUACGCAUUAAAUCTT against Olfr146,-0.12
